PubChem BioAssay (EPA / NIEHS)
Results filed as inconclusive are left out. Active and inactive are the calls of the source. How the source made its calls: active means hit-call score of the fitted dose curve at least 0.9, where 1 is the maximum; inconclusive means response in the unintended direction; inactive means score below 0.9.

Each compound was assayed against human Phosphoinositide 3-kinase alpha (PI3Ka), PIK3CA (gene 5290) (UniProt P42336) (assay: NVS_ENZ_hPI3Ka: NovaScreen (NVS) Enzymatic Assay for human Phosphoinositide 3-kinase alpha (PI3Ka) (AID 2283196)).
human Phosphoinositide 3-kinase alpha (PI3Ka), PIK3CA (gene 5290), sequence (P42336 whole entry, looked up): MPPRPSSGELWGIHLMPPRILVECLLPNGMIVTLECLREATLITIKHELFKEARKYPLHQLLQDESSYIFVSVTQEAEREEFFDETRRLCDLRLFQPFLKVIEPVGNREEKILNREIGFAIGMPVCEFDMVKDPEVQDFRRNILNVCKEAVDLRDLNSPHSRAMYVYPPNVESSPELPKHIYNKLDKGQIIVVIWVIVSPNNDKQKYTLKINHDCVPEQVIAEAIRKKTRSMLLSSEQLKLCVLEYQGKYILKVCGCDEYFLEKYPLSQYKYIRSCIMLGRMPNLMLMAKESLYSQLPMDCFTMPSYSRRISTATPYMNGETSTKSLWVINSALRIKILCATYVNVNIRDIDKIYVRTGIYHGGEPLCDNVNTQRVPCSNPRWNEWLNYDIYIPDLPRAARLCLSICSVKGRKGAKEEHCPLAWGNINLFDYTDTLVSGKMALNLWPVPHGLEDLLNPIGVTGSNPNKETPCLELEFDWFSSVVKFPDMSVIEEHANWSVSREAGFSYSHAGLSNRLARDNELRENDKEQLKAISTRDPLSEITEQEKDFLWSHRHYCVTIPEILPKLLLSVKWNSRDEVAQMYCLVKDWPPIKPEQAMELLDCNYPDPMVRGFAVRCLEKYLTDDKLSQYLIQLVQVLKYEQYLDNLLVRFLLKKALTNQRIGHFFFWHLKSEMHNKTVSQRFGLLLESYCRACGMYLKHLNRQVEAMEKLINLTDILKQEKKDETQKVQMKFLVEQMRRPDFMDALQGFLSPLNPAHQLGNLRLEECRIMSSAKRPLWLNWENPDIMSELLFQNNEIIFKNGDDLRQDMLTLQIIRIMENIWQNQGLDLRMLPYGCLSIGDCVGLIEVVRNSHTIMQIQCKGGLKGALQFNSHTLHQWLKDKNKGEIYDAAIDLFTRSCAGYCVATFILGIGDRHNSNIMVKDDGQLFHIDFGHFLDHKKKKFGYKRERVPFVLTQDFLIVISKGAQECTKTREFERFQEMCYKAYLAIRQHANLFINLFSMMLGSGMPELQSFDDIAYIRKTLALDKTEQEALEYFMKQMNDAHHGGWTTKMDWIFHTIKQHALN
In short: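 Fluorescence/mobility-shift readout of substrate conversion by recombinant enzyme, 1 h post-dosing. Primary screen in duplicate at 25 uM; actives (e.g. ≥30% inhibition) retested in singleton concentration-response, top concentration 50 uM.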

SMILES | AC50 | outcome
CC(C)(c1cc(Br)c(OCCO)c(Br)c1)c1cc(Br)c(OCCO)c(Br)c1 | 2.62 µM (active) | –
Cc1ccc(N)c([N+](=O)[O-])c1 | – | inactive
CCCCCCCCCCCCCCCC[N+](C)(C)CC | 1.95 µM (active) | –
CNC(=S)N(C)C | – | inactive
COCCOCCOCCOCCOC | – | inactive
Cc1cc(C)c(C)c(C)c1 | – | inactive
N#[N+]c1ccc2c(S(=O)(=O)[O-])cccc2c1O | – | inactive

These compounds were tested against sheep Cyclooxygenase-1 (Cox1), PTGS1 (gene 443551) (UniProt P05979) (assay: NVS_ENZ_oCOX1: NovaScreen (NVS) Enzymatic Assay for sheep Cyclooxygenase-1 (Cox1) (AID 2283239);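 further: actives reduce cyclooxygenase activity so potencies are for inhibitors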).
sheep Cyclooxygenase-1 (Cox1), PTGS1 (gene 443551), sequence (P05979 whole entry, looked up): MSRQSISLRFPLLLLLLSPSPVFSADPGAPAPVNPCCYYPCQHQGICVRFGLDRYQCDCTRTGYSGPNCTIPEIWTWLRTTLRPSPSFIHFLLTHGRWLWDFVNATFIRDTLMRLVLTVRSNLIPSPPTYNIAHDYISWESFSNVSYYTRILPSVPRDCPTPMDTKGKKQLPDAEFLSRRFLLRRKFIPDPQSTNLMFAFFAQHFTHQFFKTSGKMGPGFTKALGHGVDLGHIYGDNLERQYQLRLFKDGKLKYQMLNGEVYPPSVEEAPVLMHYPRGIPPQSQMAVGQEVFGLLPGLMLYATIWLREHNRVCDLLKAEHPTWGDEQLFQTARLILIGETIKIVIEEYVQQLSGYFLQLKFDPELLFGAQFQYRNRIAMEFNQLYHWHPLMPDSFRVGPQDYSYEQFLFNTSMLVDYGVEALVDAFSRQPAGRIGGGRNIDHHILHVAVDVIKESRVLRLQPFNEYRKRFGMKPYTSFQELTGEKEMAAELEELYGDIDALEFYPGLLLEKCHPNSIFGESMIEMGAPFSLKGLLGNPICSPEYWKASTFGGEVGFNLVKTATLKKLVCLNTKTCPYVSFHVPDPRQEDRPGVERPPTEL
In short: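 Ovine seminal vesicle extract; absorbance (colorimetric) enzyme read-out at 0.66 h post-dose. Primary: single conc 25 uM, duplicate. Follow-up: concentration series on actives. Activity = signal loss vs DMSO baseline.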

SMILES | AC50
c1ccc2c(c1)ccc1cc3c(ccc4ccccc43)cc12 | 22.5 µM (active)
C/C=C\C/C=C/CCCCCCCCOC(C)=O | 25 µM (active)
COc1ccc2nc(N)sc2c1 | 14.9 µM (active)
C#CC1(O)CC[C@H]2[C@@H]3CCC4=CCCC[C@@H]4[C@H]3CC[C@@]21C (some centres undefined) | 43.8 µM (active)
N#[N+]c1ccc2c(S(=O)(=O)[O-])cccc2c1O | 5.62 µM (active)

What follows are compounds tested against D(1A) dopamine receptor (Homo sapiens) (UniProt P21728) (assay: NVS_GPCR_hDRD1: NovaScreen (NVS) G Protein-Coupled Receptor Assay for human Dopamine Receptor D1 (DRD1) (AID 2283269)).
D(1A) dopamine receptor (Homo sapiens), sequence (P21728 whole entry, looked up): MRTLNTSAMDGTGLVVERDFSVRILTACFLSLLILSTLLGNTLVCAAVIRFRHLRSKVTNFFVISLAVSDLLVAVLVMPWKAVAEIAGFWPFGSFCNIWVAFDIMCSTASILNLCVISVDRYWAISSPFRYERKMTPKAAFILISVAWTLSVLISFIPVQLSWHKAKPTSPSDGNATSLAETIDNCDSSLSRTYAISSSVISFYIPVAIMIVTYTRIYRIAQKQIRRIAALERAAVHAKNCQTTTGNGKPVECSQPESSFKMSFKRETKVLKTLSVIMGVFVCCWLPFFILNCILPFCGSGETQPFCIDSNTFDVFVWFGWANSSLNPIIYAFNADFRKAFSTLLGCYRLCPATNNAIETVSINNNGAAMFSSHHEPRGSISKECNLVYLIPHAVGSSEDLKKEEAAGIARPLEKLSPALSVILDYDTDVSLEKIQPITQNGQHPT
In short: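 Cell-free radioligand binding to human DRD1 from HEK293 membranes, read 1 h after dosing by filter-based scintillation counting. Loss of signal versus DMSO baseline marks displacement. Primary screen at 25 uM single concentration in duplicate; actives followed up in concentration series.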

SMILES | AC50 | outcome
CCCCC/C=C\C/C=C\CCCCCCCC(=O)OC | 45.1 µM (active) | –
CCCCCCCCCCCCCCCC[N+](C)(C)CC | 1.95 µM (active) | –
CCC(CC)C(=O)O | – | inactive
C#CC1(O)CC[C@H]2[C@@H]3CCC4=CCCC[C@@H]4[C@H]3CC[C@@]21C (some centres undefined) | – | inactive

The compounds below were run against human Thromboxane A2 Receptor (TXA2), TBXA2R (gene 6915) (UniProt P21731) (assay: NVS_GPCR_hTXA2: NovaScreen (NVS) G Protein-Coupled Receptor Assay for human Thromboxane A2 Receptor (TXA2) (AID 2283282);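 further: actives reduce bound radioligand signal relative to DMSO baseline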).
human Thromboxane A2 Receptor (TXA2), TBXA2R (gene 6915), sequence (P21731 whole entry, looked up): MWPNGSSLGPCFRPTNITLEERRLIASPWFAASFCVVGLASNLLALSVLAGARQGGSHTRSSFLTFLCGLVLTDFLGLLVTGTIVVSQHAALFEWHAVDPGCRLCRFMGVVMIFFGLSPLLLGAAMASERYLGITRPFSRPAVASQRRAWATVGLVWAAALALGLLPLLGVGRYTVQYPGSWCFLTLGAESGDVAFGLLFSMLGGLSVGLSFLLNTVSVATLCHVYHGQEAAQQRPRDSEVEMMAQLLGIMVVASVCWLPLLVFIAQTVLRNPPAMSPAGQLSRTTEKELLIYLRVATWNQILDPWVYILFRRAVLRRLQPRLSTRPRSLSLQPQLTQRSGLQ
In short: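 Filter scintillation counting of bound radioligand, human platelet protein, 1 h exposure. Single-concentration duplicates (25 uM) first, concentration-response follow-up for actives. Binding loss scored against DMSO baseline.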

SMILES | AC50 | outcome
CCCCC/C=C\C/C=C\CCCCCCCC(=O)OC | 25 µM (active) | –
S=C(NC1CCCCC1)NC1CCCCC1 | 1.56 µM (active) | –
Cc1ccc(N)c([N+](=O)[O-])c1 | – | inactive
